Assay results published in PubChem BioAssay (NCATS).
Inconclusive results are not listed. Calls of active or inactive are those of the source. Unless noted, calls come from the whole dose curve; as a rule, active = well fitted curve in the direction sought with a large enough effect; inconclusive = small, poorly fitted or top-dose-only effect, or another doubt; inactive = no such curve, though single readings can be large; an effect the other way counts as inactive or inconclusive.

Assays:
[1] = target: DNA repair nuclease/redox regulator APEX1 (Homo sapiens) (UniProt P27695); assay: qHTS Validation Assay for Inhibitors of the Human Apurinic/apyrimidinic Endonuclease 1 (APE1) (AID 1705;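 note: TAMRA fluorescence gain over two minutes as APE1 cuts a quenched THF abasic duplex; % is set by controls: 0 for no effect and ±100 for the full control effect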)
In short: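 Read-out: TAMRA fluorescence (525 nm ex, 598 nm em) from cleavage of a quenched THF abasic-site duplex, 50 nM final; activity taken as intensity change between third and first of three reads 60 s apart.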

[2] = Counterscreen for APE1 Inhibitors: Fluorescent Dye Displacement Validation Assay (AID 1707);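 note: plate controls were ThO with dsDNA and no compound for no effect and ThO without dsDNA for full effect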
In short: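 Signal: ThO fluorescence (ex 480 nm/em 540 nm) on binding 50 nM dsDNA; displacement by test compound reduces it. Conditions: 250 nM dye, 50 mM Tris-HCl pH7.5, 2 mM MgCl2, 50mM NaCl, 0.01% Tween-20.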

[3] = target: Endonuclease 4 (Escherichia coli (strain K12)) (UniProt P0A6C1); assay: Counterscreen for APE1 Inhibitors: qHTS Validation Assay for Inhibitors of Endonuclease IV (AID 1708); note: potency is the fitted concentration of half-maximal effect; for activity change, negative = inhibition: % is set by controls: 0 for no effect and ±100 for the full control effect
In short: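 Incision of a double-stranded 50 nM TAMRA/BHQ-2 abasic substrate was followed kinetically (525/598 nm, reads every 60 s) after 15 min enzyme–compound preincubation with 2 nM EndoIV in pH 7.5 Tris buffer with MgCl2, DTT and Tween-20; concentration-response format.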

[4] = qHTS for differential inhibitors of proliferation of Plasmodium falciparum line Dd2 (AID 1882); conditions: Potency: Plasmodium falciparum Dd2 proliferation inhibition; note: nearly all actives have a fitted effect of over 65% in size; note: potency is the fitted concentration of half-maximal effect;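 for activity change, negative = inhibition: plate controls were DMSO vehicle for no effect and 0.29 µM artemisinin for full effect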
In short: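 SYBR Green DNA fluorescence (ex 485, em 535 nm) after overnight lysis quantifies parasite growth; compound exposure lasted 72 h at 37 C on infected red cells at 2.5% hematocrit, 0.3% parasitemia (final). Artemisinin 0.29 uM and vehicle wells define normalization.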

[5] = target: Ferritin light chain (Equus caballus) (UniProt P02791); assay: qHTS Validation Assay for Identification of Novel General Anesthetics (AID 2323); note: % is set by controls: 0 for no effect and ±100 for the full control effect
In short: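 10 uM horse-spleen apoferritin + 1-AMA (50% saturated, PBS); cpd pin-transferred, 10 min RT. Ex 380/Em 535 nm endpoint. Activity normalized between free 1-AMA and 1-AMA/apoferritin; 4-parameter Hill fit of concentration-response.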

[6] = qHTS Assay for Lipid Storage Modulators (AID 1519; calls by dose curve; note: potency is the fitted concentration of half-maximal effect; for activity change, negative = inhibition: % is set by controls: 0 for no effect and ±100 for the full control effect); conditions: Drosophila S3 cells, BODIPY lipid droplet/cell ratio, laser cytometry, cells loaded with oleic acid
In short: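 Cells seeded at 5,000 per well were treated with compounds over a concentration series and loaded with oleic acid (400 uM, as added). Lipid droplet fluorescence (488 nm excitation, 500-530 nm channel) was read by laser-scanning cytometry and normalized to 20 uM Triacsin C.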

[7] = qHTS for differential inhibitors of proliferation of Plasmodium falciparum line 7G8 (AID 1815);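 note: parasite growth measured after three days of incubation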; note: potency is the fitted concentration of half-maximal effect;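 for activity change, negative = inhibition: plate controls were vehicle wells for no effect and reference inhibitor wells for full effect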
[8] = qHTS for differential inhibitors of proliferation of Plasmodium falciparum line W2 (AID 1883); conditions: Potency: Plasmodium falciparum W2 proliferation inhibition;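 note: parasites grown with compound for 72 h before lysis and staining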; note: potency is the fitted concentration of half-maximal effect;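 for activity change, negative = inhibition: 0% = vehicle wells and -100% = control inhibitor wells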
[9] = target: Alpha-galactosidase A (Homo sapiens) (UniProt P06280); assay: Counterscreen for Glucocerebrosidase Inhibitors: qHTS Assay for Human alpha-Galactosidase at pH 4.5 (AID 992); note: 0% is about no effect
In short: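 Citrate buffer pH 4.5, Tween-20 0.005%. Enzyme 2 nM, substrate 80 uM, 20 min RT. Stop pH 10. Fluorescence Ex 365/Em 440. AC50 by Hill fit.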

[10] = target: alpha-glucosidase (Oryza sativa, rice) (UniProt Q653V4); assay: Counterscreen for Glucocerebrosidase Inhibitors: qHTS Assay for Rice alpha-Glucosidase at pH 5.0 (AID 997);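 note: 0% = full activity with enzyme and -100% = basal without enzyme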
In short: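 Endpoint fluorogenic assay at pH 5.0: compounds (0.7 nM to 77 uM) titrated against 4 nM rice enzyme and 400 uM 4-MU-alpha-glucoside for 20 min at room temperature; NaOH/glycine stop, read ex 365/em 440 nm, Hill-fitted AC50.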

[11] = target: Alpha-galactosidase (Coffea arabica) (UniProt Q42656); assay: Counterscreen for Glucocerebrosidase Inhibitors: qHTS Assay for Coffee Bean alpha-Galactosidase at pH 5.9 (AID 998);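 note: plate controls were uninhibited enzyme for no effect and no-enzyme basal signal for full effect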
In short: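 Fluorogenic 4-MU substrate hydrolysis, 80 uM substrate and 2 nM coffee bean alpha-galactosidase, pH 5.9 citrate buffer, 20 min at room temperature, then NaOH/glycine stop. Titration 0.7 nM–77 uM, normalized to no-enzyme and enzyme controls, AC50 via Hill equation.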

[12] = qHTS for differential inhibitors of proliferation of Plasmodium falciparum line 3D7 (AID 1876); note: potency is the fitted concentration of half-maximal effect
[13] = qHTS for differential inhibitors of proliferation of Plasmodium falciparum line GB4 (AID 1816); conditions: Potency: Plasmodium falciparum GB4 proliferation inhibition;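 note: parasite growth measured after 72 h incubation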; note: potency is the fitted concentration of half-maximal effect;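 for activity change, negative = inhibition: 0% = vehicle DMSO and -100% = reference inhibitor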
[14] = qHTS for differential inhibitors of proliferation of Plasmodium falciparum line D10 (AID 1877);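 note: parasites grown with compound for 72 h before DNA staining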; note: potency is the fitted concentration of half-maximal effect;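 for activity change, negative = inhibition: plate controls were vehicle wells for no effect and reference inhibitor wells for full effect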
[15] = qHTS for differential inhibitors of proliferation of Plasmodium falciparum line HB3 (AID 1886); conditions: Potency: Plasmodium falciparum HB3 proliferation inhibition;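 note: parasites grown with compound for 72 h before SYBR Green readout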; note: potency is the fitted concentration of half-maximal effect;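 for activity change, negative = inhibition: plate controls were vehicle for no effect and reference inhibitor for full effect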
[16] = Validation of Assay for Modulators of Lamin A Splicing (AID 1459; active = well fitted curve in the direction sought with a large enough effect in the signal ratio; the % refers to the signal ratio;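 note: cells exposed to compound for two days before reading; 0% is about no effect; ratio rise marks activators and ratio drop marks inhibitors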)
In short: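 Readout: ratio of GFP (500-530 nm) to RFP (575-640 nm) total object intensity by 488 nm laser-scanning cytometry after 48 hrs. Cells were HeLa S3 clones carrying lamin A-EGFP minigene plus DsRed2 viability reporter; vehicle 0.5% DMSO final.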

[17] = measured here: cell count channel max response
[18] = measured here: lipid channel max response

Sequence of Alpha-galactosidase A (Homo sapiens) (P06280 whole entry, looked up): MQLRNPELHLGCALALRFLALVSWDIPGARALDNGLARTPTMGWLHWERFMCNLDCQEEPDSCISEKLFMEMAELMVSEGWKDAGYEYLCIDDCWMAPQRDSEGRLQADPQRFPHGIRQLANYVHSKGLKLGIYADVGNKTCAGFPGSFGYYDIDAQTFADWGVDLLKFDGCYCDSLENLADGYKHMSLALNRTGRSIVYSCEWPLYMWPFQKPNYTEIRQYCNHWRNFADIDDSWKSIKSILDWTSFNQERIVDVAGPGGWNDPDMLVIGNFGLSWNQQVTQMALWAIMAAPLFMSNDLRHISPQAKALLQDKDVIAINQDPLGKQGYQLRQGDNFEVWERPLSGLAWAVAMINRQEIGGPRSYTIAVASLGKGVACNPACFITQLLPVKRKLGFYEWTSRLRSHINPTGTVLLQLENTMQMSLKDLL
Sequence of DNA repair nuclease/redox regulator APEX1 (Homo sapiens) (P27695 whole entry, looked up): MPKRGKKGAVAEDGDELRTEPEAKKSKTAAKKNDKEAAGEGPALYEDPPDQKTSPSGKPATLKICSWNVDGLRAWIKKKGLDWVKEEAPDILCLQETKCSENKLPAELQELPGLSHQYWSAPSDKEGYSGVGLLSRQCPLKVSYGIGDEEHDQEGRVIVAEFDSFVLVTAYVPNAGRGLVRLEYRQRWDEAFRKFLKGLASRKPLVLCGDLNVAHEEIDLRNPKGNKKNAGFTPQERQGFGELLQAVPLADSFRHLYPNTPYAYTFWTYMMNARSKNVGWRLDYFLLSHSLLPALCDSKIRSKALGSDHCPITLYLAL
Sequence of Alpha-galactosidase (Coffea arabica) (Q42656 whole entry, looked up): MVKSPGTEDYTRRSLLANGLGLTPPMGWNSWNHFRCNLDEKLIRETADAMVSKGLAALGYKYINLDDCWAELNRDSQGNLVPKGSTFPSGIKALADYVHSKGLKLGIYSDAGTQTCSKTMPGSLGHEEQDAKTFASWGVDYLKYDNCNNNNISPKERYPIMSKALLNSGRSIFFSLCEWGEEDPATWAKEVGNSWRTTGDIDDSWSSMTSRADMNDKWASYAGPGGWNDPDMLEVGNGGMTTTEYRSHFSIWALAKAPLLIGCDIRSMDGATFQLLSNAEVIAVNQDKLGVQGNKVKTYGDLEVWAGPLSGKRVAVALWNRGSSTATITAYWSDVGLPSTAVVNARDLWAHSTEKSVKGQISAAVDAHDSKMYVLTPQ
Sequence of Ferritin light chain (Equus caballus) (P02791 2-175 limits assumed): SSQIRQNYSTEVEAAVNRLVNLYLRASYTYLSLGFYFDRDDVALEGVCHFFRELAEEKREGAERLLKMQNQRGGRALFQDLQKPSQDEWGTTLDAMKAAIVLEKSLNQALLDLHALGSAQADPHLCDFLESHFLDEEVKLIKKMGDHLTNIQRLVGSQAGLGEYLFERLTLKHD

CC(Cc1ccc(O)cc1)NCC(O)c1cc(O)cc(O)c1 (configuration not stated)
inactive: Potency [1] | Potency [2] | Potency [3] | Potency [4] | outcome [5]

CC(=O)[C@H]1CCC2C3CC[C@H]4C[C@H](O)CC[C@]4(C)C3CC[C@@]21C (some centres not stated)
-20.4%: max response [6, 17]
-15.9%: max response [6, 18]
active: Potency [7] 14.1 µM | Potency [8] 10 µM
inactive: activity change, negative = inhibition ([6]; at 57.5 µM (top of the series)) 2.34% | Potency [1] | Potency [2] | Potency [3] | Potency [4] | outcome [5]

CN[C@@H]1C[C@@H](c2ccc(Cl)c(Cl)c2)c2ccccc21
active: Potency [12] 12.6 µM | Potency [4] 12.6 µM
inactive: outcome [9] | outcome [10] | outcome [11] | Potency [1] | Potency [2] | Potency [3]

Clc1ccc(C(c2ccc(Cl)cc2)n2cc[n+](CC(OCc3ccc(Cl)cc3Cl)c3ccc(Cl)cc3Cl)c2)cc1 (configuration not stated)
active: Potency [3] 31.6 µM | Potency [7] 7.94 µM | Potency [13] 7.08 µM | Potency [12] 3.55 µM | Potency [14] 7.08 µM | Potency [8] 3.98 µM | Potency [15] 4.47 µM
inactive: Potency [1] | Potency [2]

CC[C@@]1(O)C(=O)OCc2c1cc1n(c2=O)Cc2cc3ccccc3nc2-1
inactive: outcome [9] | outcome [10] | outcome [11] | activity change, negative = inhibition ([6]; at 57.5 µM (top of the series)) -4.36% | Potency [1] | Potency [2] | Potency [3]
active: Potency [7] 1.41 µM | Potency [13] 0.794 µM | Potency [12] 0.794 µM | Potency [14] 1.12 µM | Potency [4] 1 µM | Potency [8] 0.794 µM | Potency [15] 0.794 µM
8.88%: max response [6, 18]
13.2%: max response [6, 17]

CC(C)Oc1cccnc1N(C)C1CCN(Cc2ccccc2)CC1
inactive: outcome [9] | outcome [10] | outcome [11] | outcome [16] | Potency [1] | Potency [2] | Potency [3] | Potency [14] | outcome [5]
active: Potency [8] 4.47 µM

NC(CP(=O)(O)O)C(=O)O (configuration not stated)
inactive: outcome [16] | Potency [2] | Potency [3] | Potency [7] | Potency [13] | Potency [12] | Potency [14] | Potency [4] | Potency [8] | Potency [15] | outcome [5]

COC(=O)[C@@H](N)CCCN=C(N)N[N+](=O)[O-]
-8.77%: max response [6, 18]
-4.51%: max response [6, 17]
inactive: activity change, negative = inhibition ([6]; at 57.5 µM (top of the series)) -4.08%

Cc1c(C(=O)c2cccc3ccccc23)c2cccc3c2n1[C@H](CN1CCOCC1)CO3
inactive: outcome [9] | outcome [10] | outcome [11] | Potency [1] | Potency [2] | Potency [3] | outcome [5]
active: Potency [13] 7.94 µM | Potency [14] 12.6 µM | Potency [8] 4.47 µM

CCCCCCCCCCCCCCCC[N+](C)(C)C
-15.3%: max response [6, 17]
active: Potency [6] 11.2 µM
-89.4%: max response [6, 18]

O=c1cccc2n1CC1CNC[C@H]2C1
-1.29%: max response [6, 17]
inactive: activity change, negative = inhibition ([6]; at 25.7 µM (top of the series)) -2.83%
-2.58%: max response [6, 18]

CC(=O)OCC1=C(C(=O)O)N2C(=O)[C@@H](N)[C@@H]2SC1
7.67%: max response [6, 17]
inactive: activity change, negative = inhibition ([6]; at 25.7 µM (top of the series)) 1.55%
10.5%: max response [6, 18]

CC1=NN=C(c2ccc(N)cc2)c2cc3c(cc2C1)OCO3
inactive: outcome [9] | outcome [10] | outcome [11] | outcome [16] | Potency [1] | Potency [2] | Potency [3] | Potency [4] | outcome [5]
active: Potency [7] 10 µM | Potency [8] 8.91 µM
